Data taken from PubChem BioAssay AID493029 (Johns Hopkins Ion Channel Center, 2011).
The campaign covered roughly 1,000 compounds. About 140 (14%) were called active. How the calls were made is not given here. A selection follows.

assay: non-target flux effects, untransfected CHO, cell-based, thallium flux, counter-screen for KCNQ2 inhibitor project (AID 493029); conditions: parental CHO cells, at 10 µM; stronger effect = lower value;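 on activity change: 0% = vehicle negative controls with stimulus buffer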

Compound	activity change
COc1ccc(CN(C)C(C)C(=O)NC2CCCc3ccccc32)cc1 (stereo unspecified)	inactive
CCc1ccc(-c2cc(C(=O)NCc3ccco3)c3ccccc3n2)s1	inactive
CCc1ccc2ncc(C(=O)c3ccccc3)c(N3CCOCC3)c2c1	inactive
CCOC(=O)N1CCC(N(CCOC)C(=O)Nc2ccc(C)c(C)c2)CC1	-23.5% (active)
Cc1ccccc1C(=O)Nc1ccccc1Sc1ccccc1	inactive
O=C(OCC(=O)N(CCc1ccccc1)Cc1ccccc1)c1ccccc1[N+](=O)[O-]	inactive
Cc1ccc(N2C(=O)C3C(c4ccccc4)(C2=O)C3(c2ccccc2)c2ccccc2)cc1 (stereo unspecified)	inactive
Cc1ccc(C(=O)c2c(NC(=O)c3ccccc3)sc(C)c2C)cc1	inactive
CSCc1cc(N(C)C)nc(SCc2ccc(Cl)cc2Cl)n1	inactive
COc1ccc(Cl)cc1NC(=O)CN(C)Cc1ccc(OC)c(OC)c1	inactive
CCOC(=O)C(C)Sc1nc2ccccc2c(=O)n1CC1CCCCC1 (stereo unspecified)	-21% (active)
CCc1ccc(-c2nn(-c3ccccc3)cc2CSC(=N)N)cc1	-31% (active)
Cc1nc2ccccc2c(-c2ccccc2)c1C(=O)c1ccccc1	inactive
CC(C)N(C(=O)CSc1nc(COc2ccccc2)nc2ccccc12)C(C)C	-42.5% (active)
COc1cccc(COc2ccc(N(C)S(=O)(=O)c3ccccc3)cc2)c1	inactive
O=C(Nc1ccc(Cl)c(Cl)c1)N1CC=C(c2ccccc2)CC1	inactive

Compound	activity change
Cc1ccccc1N1CCN(CC(=O)NCc2ccc(Cl)cc2)CC1	inactive
CC(C)C(NC(=O)OCc1ccccc1)C(=O)OCC(=O)N1C(C)CCCC1C (stereo unspecified)	inactive
CN(Cc1ccccc1F)C(=O)C(Cc1ccccc1)NC(=O)c1ccccc1 (stereo unspecified)	inactive
CC(C(=O)NCC1CCCCC1)N(C)Cc1cccc(Cl)c1 (stereo unspecified)	-35% (active)
CC(NC(=S)NNS(=O)(=O)c1ccc(C(C)(C)C)cc1)c1ccccc1 (stereo unspecified)	inactive
CCc1ccccc1NC(=O)/C(=C/c1ccccc1)c1ccccc1	inactive
Cc1ccc(C(C)C)cc1OCC(=O)Nc1ccccc1N1CCCC1	inactive
C=CS(=O)c1sc(Cl)c(N2CCOCC2)c1[N+](=O)[O-] (stereo unspecified)	-22.5% (active)
CC(C)[C@H](NC(=O)OCc1ccccc1)C(=O)OCc1ccccc1	inactive
C=CCn1c(SCC(=O)/C(C#N)=C(\C)N)nc2sc(C)c(C)c2c1=O	inactive
O=C(Nc1ccccc1Cl)/C(Cl)=C(\Cl)S(=O)c1ccccc1 (stereo unspecified)	inactive
Cc1ccc(C2=Nc3c(ccc4ccccc34)C(c3ccncc3)=NN2)cc1	inactive
COC(=O)C1=C(C)N(C(C)c2ccccc2)C(=O)/C1=C\c1ccco1 (stereo unspecified)	inactive
Fc1ccc2[nH]c3c(N4CCSCC4)ncnc3c2c1	inactive
Cc1cccc(C(=O)OC(C)C(=O)NC2CCCc3ccccc32)c1O (stereo unspecified)	inactive
